The list is not random: actives were taken first. Their share in the collection is about 2.3%.
CHO-K1 Ca PAM: nonselective calcium activators in parental CHO-K1 cells, primary screen, counter-screen for M1 PAM project, cell-based, Fluo-8 calcium fluorescence, full deck, 1536-well; ATP EC20; 0% at ATP EC20, 100% at ATP max; activation, % at 3 µM; 0.02% of 360,000 active; AID 602247, 2012;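 active = activation above the run cutoff, the mean activation of all test compounds plus 3 SD, cut at about 40% in these data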;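 also: peak over basal fluorescence ratio in a 140 s read after ATP addition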
CHO-K1 Ca ag: counter-screen for M1 agonists: effect in parental CHO-K1 cells | Fluo-8 calcium fluorescence; scaled to maximal ATP response, vehicle zero | activation, % at 3 µM | 0.48% of 360,000 active | AID 602248, 2012; in the data active = activation above about 15%;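 also: untransfected CHO-K1 host cells lacking M1 receptor as counterscreen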
CHRM1 antagonist: human M1 muscarinic receptor antagonists, primary screen, CHO-K1 cells, Fluo-8 calcium fluorescence, 1536-well; Muscarinic acetylcholine receptor M1 (Homo sapiens), P11229; CHO-K1 hM1, ACh EC80 antagonist; inhibition, % at 3 µM; 1.3% of 360,000 active;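 active = percent inhibition above its own plate's cutoff, namely the mean of that plate's compound wells plus 3 SD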;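 also: peak over basal fluorescence ratio during 140 s after agonist addition; 0% = ACh EC80 plus DMSO and 100% = DMSO alone without agonist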
Target sequence (P11229 whole entry, looked up): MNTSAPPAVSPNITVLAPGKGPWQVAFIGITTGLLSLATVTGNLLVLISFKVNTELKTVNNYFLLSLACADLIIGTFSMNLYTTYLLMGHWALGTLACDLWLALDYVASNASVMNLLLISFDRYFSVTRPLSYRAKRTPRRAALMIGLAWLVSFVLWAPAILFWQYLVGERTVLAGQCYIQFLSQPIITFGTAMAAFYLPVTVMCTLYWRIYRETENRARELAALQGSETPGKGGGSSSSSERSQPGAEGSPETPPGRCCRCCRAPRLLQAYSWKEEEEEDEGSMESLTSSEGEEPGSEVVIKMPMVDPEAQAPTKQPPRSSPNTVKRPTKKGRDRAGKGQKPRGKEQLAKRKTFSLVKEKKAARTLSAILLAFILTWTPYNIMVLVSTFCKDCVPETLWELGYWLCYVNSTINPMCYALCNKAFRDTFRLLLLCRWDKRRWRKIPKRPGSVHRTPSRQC
M1 ag: human M1 muscarinic receptor agonists, primary screen, Fluo-8 calcium fluorescence, CHO-K1 cells, HTS. CHO-K1 hM1, agonist mode; 0% DMSO, 100% acetylcholine EC100. activation, % at 3 µM. 0.33% of 360,000 active. Muscarinic acetylcholine receptor M1 (Homo sapiens), P11229. AID 588814, 2011;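 active = activation above the run's mean compound activation plus 3 SD, cut at about 16% in these data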;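 also: peak over basal fluorescence ratio within a 140 s kinetic read after compound addition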
CHO-K1 Ca antag: counter-screen for M1 antagonists: effect in parental CHO-K1 cells. ATP-induced calcium, Fluo-8 fluorescence. inhibition, % at 3 µM. 0.6% of 360,000 active;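 active = inhibition above a per-plate cutoff, the plate's mean sample inhibition plus 3 SD, cut at about 24% in these data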;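 also: 0% = DMSO plus EC80 ATP and 100% = DMSO alone without ATP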
CHRM1 PAM: human M1 muscarinic receptor positive allosteric modulators, primary screen, CHO-K1 cells, Fluo-8 calcium fluorescence, 1536-well | Muscarinic acetylcholine receptor M1 (Homo sapiens), P11229 | CHO-K1 hM1, ACh EC20; 0% = ACh EC20, 100% = maximal ACh | activation, % at 3 µM | 0.088% of 360,000 active | AID 588819, 2011; in the data active = activation above about 19%, passing the limit was not always enough
An asterisk follows results filed as active; . = no result given.

SMILES	CHO-K1 Ca PAM	CHO-K1 Ca ag	CHRM1 antagonist	M1 ag	CHO-K1 Ca antag	CHRM1 PAM
COc1ccccc1CN1C2CCCC1CC(NC(=O)/C=C/c1ccccc1)C2 (stereo not given)	20	1	62*	-13	-15	-32
CCc1nn(CC(=O)NCc2cccnc2)c(=O)c2cc3occc3n12	8	-1	-4	1	11	10
OC(COc1ccccc1)CN1CCCCC1 (stereo not given)	26	2	-13	-4	-22	3
N#CC1=C(N)Oc2n[nH]c(-c3ccccc3)c2C1c1cccnc1 (stereo not given)	7	0	-8	-3	1	5
O=C(COC(=O)CN1C(=O)c2ccccc2C1=O)NC1CCCC1	-3	7	-9	-6	13	7
Cc1sc2ncnc(NCc3ccccc3)c2c1C	7	7	22	-1	12	-2
Cn1c(=O)c2c(-c3ccccc3)n(CCCN3CCOCC3)cc2n(C)c1=O	-5	0	7	-3	29*	0
C[C@@H]1CN([C@H](C)CO)C(=O)c2cc(C#Cc3ccccc3F)cnc2O[C@@H]1CN(C)S(=O)(=O)c1ccccc1F	-11	0	9	-3	25*	-7
Cc1ccc(Cc2c(C)nc3nc(SCC(=O)NCCCN4CCOCC4)nn3c2C)cc1	10	1	-5	-5	-17	-3
CCOc1ccc(-c2c(C(=O)N/N=C/c3c[nH]c4ccccc34)nnn2-c2nonc2N)cc1	-23	1	1	2	25*	9
CCOc1cc2c3c(c1)C1(C(=O)N3C(C)(C)C=C2C)C(C#N)=C(N)Oc2cc(O)ccc21 (stereo not given)	3	0	-7	-1	29*	8
CCOC(=O)c1c(C2CC2)csc1NC(=O)COC(=O)CCS(=O)(=O)c1ccc(C)cc1	0	0	2	-3	-4	-1
COc1cccc2sc(Nc3nnc(-c4ccccc4Cl)o3)nc12	-9	0	-4	1	29*	1
O=C(NCCCN1CCCCCC1)C1CCCN(S(=O)(=O)c2cccc3nsnc23)C1 (stereo not given)	19	0	-1	-6	-11	-4
O=C1CN(CC(=O)Nc2ccc(Cl)cc2)CCN1	13	0	-6	-2	-1	3
O=C(Nc1cccc(F)c1)Nc1cccc(Cl)c1	-9	16*	43*	3	30*	-21
O=C(COc1ccc(S(=O)(=O)NC2CCCCC2)cc1)N1CCN(c2cccc(Cl)c2)CC1	2	5	26*	-5	11	-18
Cn1nnc2cc(NC(=O)Nc3cccc(C(F)(F)F)c3)ccc21	18	4	2	-1	-3	2
CCn1c(=O)c2sccc2n(CC(=O)NCCC2=CCCCC2)c1=O	2	-1	-10	-2	2	8
CC(C)(C)n1nnnc1C(c1ccccc1)N1CCN(C/C=C/c2ccccc2)CC1 (stereo not given)	16	2	63*	-4	-14	-24
CC(=O)Nc1ccc(NC(=O)c2csc([C@@H]3C[C@H](O)[C@@H](CO)O3)n2)cc1	12	6	-3	-1	-5	2
Cc1ccc(CNC(=O)N2CCN(S(=O)(=O)c3ccccc3)CC2)cc1	21	0	-9	-5	-6	6
Cc1ccc2oc(=O)c3cc(C(=O)NCCCN4CCc5ccccc5C4)sc3c2c1	18	0	25*	-14	-15	-21
COC(=O)Cc1ccc(NC(=S)N2CCN(c3ccc(F)cc3)CC2)cc1	2	11	12	-3	16	-7
COc1ccc([C@H]2C[C@H](O)[C@@H](n3cc(COC(=O)c4ccccc4)nn3)CN2Cc2cccs2)cc1	-10	0	-19	-2	31*	6
SMILES	CHO-K1 Ca PAM	CHO-K1 Ca ag	CHRM1 antagonist	M1 ag	CHO-K1 Ca antag	CHRM1 PAM
COc1ccc(-c2c[n+](CC(=O)N3c4ccccc4Sc4ccccc43)c3n2CCC3)cc1	13	0	86*	-8	-12	-27
CCOc1cc(C)c(S(=O)(=O)Nc2ccc3cn[nH]c3c2)cc1C	-3	9	32*	6	23	-14
CCN(CC)P(=O)(Nc1ccccc1Br)c1ccc(N(C)C)cc1NC(=O)c1ccco1 (stereo not given)	9	0	15	-1	-7	-4
CC1(C(=O)Nc2ccc3ccccc3c2)CCC(=O)N1CC(F)(F)F (stereo not given)	-9	0	9	1	32*	4
CCOc1ccc(NS(=O)(=O)c2ccc(C(=O)NCc3ccncc3)cc2)cc1	28	7	-8	12	-10	14
Cn1c(N)c(C(=O)COC(=O)COc2ccc(Cl)cc2Cl)c(=O)n(C)c1=O	20	1	-8	-1	-14	0
CC1(c2ccc(Cl)cc2)NC(=O)N(CC(=O)Nc2ccc3c(c2)OCO3)C1=O (stereo not given)	-11	5	4	20*	1	-5
CCCN(C(=O)CSCc1ccc(C)cc1)c1c(N)n(Cc2ccccc2)c(=O)[nH]c1=O	-10	-1	-5	-1	-1	4
CCc1ccc(Nc2cc(=O)n(C3CCCCC3)c(=O)[nH]2)cc1	3	19*	12	20*	3	-3
CCCCN(C(=O)c1cc(Cl)nc2ccccc12)c1c(N)n(CCCC)c(=O)[nH]c1=O	-20	0	-2	3	0	10
Cc1ccc(NC(=O)N(C2=NCC(C)S2)c2ccccc2)cc1 (stereo not given)	6	1	8	-6	-7	-8
CN(C)C(CNC(=O)c1cc(S(=O)(=O)N(C)Cc2ccccc2)ccc1Cl)c1ccco1 (stereo not given)	-8	11	31*	-1	17	-13
CCN=C1SC(C(=O)Nc2cccc(Br)c2)CC(=O)N1CC (stereo not given)	-1	8	30*	-3	16	-15
CC(OC(=O)C1CC(=O)N(Cc2ccco2)C1)C(=O)Nc1cccc(C#N)c1 (stereo not given)	-8	1	-2	-7	-1	3
COc1ccc(OC)c(C2(O)CSC(=Nc3cccnc3)N2Cc2ccco2)c1 (stereo not given)	7	2	1	-2	-6	2
C=CCN(CC(O)c1cccc([N+](=O)[O-])c1)C(C)CCc1ccccc1 (stereo not given)	4	0	39*	-7	-4	-24
Cc1cc(C)nc(NC(=NCCc2c[nH]c3ccccc23)NC(=O)Nc2ccccc2)n1	16	3	21*	-5	8	-11
CCN1C(=O)[C@H]2[C@@H](c3ccc(-c4ccccc4)cc3)N3CCC[C@@]3(C(=O)OC)[C@H]2C1=O	-10	0	3	4	2	15

Screening results: PubChem BioAssay, The Scripps Research Institute Molecular Screening Center
